Measurements: the supplement of paper PMC10849652
The full data set covers some 7,900 targets. This sample favours those with a hit. About 0.6% of all pairs of compound and target were hits. Unmarked numbers belong to inactive results.

Compound: C[C@H](Nc1ncnc2nc[nH]c12)c1cc2cccc(Cl)c2c(=O)n1-c1ccccc1 [duvelisib]
Assay: log2 fold change, soluble protein after heating vs DMSO (PISA); higher = thermal stabilisation; K562 cells, 10 uM, 30 min; active = over 0.2 and 3.5 SD of the protein, either way, in both replicates (recomputed)
In short: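 Thermal stability values are relative to control samples and come from duplicates. They are expressed as log2 fold changes. For measurement, K562 cells (2×10^6 cells/mL) received 10 μM compound for 30 min, and aliquots were heated for 3 min over 48°C-58°C, pooled, and extracted at 4°C in PBS with 0.5% NP-40. Soluble protein, the supernatant after 21,000xg for 90 min, was quantified by TMTpro 16plex LC-MS/MS with equalised channel sums.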

UniProt A6NHX0, sequence (A6NHX0 whole entry, looked up): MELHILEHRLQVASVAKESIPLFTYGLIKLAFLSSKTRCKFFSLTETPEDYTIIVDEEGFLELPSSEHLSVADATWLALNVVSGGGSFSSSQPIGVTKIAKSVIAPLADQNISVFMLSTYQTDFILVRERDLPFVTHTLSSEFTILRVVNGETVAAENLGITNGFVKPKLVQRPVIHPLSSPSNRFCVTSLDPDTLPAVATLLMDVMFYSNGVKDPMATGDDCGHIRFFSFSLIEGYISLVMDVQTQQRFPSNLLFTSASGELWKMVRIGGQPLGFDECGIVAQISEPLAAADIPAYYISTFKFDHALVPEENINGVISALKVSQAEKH
UniProt Q01459, sequence (Q01459 whole entry, looked up): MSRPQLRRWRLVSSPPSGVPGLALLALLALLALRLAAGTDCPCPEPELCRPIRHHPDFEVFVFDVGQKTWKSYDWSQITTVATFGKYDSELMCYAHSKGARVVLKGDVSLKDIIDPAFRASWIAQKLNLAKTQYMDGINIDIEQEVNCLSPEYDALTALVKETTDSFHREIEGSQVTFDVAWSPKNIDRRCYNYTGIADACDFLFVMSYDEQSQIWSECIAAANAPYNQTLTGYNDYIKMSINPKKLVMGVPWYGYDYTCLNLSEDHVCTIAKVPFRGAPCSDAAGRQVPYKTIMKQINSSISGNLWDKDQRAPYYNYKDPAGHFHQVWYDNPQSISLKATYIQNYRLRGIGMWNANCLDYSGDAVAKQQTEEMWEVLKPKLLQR
UniProt P48729, sequence (P48729 whole entry, looked up): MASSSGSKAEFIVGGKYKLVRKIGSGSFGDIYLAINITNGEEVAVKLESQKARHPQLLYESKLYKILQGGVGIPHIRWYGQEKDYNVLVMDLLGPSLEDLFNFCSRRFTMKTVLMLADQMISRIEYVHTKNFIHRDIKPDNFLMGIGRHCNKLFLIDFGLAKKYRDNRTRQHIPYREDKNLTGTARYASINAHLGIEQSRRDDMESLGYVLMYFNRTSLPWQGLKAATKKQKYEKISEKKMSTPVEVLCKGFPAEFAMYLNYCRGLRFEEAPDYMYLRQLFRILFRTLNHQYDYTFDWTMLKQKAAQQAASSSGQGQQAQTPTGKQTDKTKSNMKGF
UniProt Q9Y6K0, sequence (Q9Y6K0 whole entry, looked up): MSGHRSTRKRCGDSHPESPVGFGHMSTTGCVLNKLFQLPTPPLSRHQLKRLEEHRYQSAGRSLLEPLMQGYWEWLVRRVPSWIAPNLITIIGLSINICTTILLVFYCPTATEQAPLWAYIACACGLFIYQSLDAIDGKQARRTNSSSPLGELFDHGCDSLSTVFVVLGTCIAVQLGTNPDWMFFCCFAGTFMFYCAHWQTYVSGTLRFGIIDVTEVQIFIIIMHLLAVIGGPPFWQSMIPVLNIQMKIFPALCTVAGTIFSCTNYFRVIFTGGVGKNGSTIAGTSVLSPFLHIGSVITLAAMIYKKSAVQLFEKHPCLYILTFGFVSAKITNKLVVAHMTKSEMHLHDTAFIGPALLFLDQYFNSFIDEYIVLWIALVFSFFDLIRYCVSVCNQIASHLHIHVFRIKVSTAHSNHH
UniProt Q16630, sequence (Q16630 whole entry, looked up): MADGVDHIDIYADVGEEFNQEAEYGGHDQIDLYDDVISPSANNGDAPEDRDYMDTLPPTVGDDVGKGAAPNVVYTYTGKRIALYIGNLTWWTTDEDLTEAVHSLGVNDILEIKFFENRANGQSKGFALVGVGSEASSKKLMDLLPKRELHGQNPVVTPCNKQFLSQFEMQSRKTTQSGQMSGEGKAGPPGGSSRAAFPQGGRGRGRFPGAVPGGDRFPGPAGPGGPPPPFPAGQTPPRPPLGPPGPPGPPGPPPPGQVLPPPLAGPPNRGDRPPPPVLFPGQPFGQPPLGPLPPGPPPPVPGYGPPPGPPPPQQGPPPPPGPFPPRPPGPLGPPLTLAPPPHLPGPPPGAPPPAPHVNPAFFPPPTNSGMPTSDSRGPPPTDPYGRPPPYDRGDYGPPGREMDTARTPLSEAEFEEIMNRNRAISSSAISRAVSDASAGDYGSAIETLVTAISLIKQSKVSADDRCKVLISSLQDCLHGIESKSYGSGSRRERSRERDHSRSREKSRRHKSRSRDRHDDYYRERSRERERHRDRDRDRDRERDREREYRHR
UniProt Q96LT7, sequence (Q96LT7 whole entry, looked up): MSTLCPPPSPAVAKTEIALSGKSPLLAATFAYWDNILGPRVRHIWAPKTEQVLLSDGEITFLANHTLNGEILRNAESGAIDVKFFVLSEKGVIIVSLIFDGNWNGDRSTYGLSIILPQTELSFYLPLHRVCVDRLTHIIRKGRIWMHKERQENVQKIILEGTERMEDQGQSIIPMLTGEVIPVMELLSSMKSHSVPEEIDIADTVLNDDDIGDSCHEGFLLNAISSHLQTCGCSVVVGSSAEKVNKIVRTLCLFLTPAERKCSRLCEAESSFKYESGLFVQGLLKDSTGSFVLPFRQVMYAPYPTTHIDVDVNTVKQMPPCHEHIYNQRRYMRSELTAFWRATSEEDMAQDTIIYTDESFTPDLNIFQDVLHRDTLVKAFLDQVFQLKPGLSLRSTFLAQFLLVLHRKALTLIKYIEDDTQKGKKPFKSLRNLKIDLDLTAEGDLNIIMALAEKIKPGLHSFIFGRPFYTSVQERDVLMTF
UniProt P21964, sequence (P21964 whole entry, looked up): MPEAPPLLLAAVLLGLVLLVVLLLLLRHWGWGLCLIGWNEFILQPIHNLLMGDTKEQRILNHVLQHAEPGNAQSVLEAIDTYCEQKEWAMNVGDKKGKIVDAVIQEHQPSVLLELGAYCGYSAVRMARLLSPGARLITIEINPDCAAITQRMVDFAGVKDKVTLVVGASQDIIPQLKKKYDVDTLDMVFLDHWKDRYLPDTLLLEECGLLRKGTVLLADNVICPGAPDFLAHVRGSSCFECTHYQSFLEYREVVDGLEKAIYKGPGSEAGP
UniProt Q9BT78, sequence (Q9BT78 whole entry, looked up): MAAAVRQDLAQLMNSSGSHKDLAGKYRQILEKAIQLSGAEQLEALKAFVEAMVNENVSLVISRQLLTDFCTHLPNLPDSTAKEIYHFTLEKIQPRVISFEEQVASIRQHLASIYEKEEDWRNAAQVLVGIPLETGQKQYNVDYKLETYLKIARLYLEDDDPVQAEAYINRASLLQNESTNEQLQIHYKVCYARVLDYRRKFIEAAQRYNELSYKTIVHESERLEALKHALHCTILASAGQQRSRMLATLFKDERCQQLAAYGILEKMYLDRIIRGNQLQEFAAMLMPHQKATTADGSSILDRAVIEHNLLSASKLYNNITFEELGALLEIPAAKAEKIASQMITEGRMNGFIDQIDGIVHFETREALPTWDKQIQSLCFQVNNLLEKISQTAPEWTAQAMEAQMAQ
UniProt Q14004, sequence (Q14004 whole entry, looked up): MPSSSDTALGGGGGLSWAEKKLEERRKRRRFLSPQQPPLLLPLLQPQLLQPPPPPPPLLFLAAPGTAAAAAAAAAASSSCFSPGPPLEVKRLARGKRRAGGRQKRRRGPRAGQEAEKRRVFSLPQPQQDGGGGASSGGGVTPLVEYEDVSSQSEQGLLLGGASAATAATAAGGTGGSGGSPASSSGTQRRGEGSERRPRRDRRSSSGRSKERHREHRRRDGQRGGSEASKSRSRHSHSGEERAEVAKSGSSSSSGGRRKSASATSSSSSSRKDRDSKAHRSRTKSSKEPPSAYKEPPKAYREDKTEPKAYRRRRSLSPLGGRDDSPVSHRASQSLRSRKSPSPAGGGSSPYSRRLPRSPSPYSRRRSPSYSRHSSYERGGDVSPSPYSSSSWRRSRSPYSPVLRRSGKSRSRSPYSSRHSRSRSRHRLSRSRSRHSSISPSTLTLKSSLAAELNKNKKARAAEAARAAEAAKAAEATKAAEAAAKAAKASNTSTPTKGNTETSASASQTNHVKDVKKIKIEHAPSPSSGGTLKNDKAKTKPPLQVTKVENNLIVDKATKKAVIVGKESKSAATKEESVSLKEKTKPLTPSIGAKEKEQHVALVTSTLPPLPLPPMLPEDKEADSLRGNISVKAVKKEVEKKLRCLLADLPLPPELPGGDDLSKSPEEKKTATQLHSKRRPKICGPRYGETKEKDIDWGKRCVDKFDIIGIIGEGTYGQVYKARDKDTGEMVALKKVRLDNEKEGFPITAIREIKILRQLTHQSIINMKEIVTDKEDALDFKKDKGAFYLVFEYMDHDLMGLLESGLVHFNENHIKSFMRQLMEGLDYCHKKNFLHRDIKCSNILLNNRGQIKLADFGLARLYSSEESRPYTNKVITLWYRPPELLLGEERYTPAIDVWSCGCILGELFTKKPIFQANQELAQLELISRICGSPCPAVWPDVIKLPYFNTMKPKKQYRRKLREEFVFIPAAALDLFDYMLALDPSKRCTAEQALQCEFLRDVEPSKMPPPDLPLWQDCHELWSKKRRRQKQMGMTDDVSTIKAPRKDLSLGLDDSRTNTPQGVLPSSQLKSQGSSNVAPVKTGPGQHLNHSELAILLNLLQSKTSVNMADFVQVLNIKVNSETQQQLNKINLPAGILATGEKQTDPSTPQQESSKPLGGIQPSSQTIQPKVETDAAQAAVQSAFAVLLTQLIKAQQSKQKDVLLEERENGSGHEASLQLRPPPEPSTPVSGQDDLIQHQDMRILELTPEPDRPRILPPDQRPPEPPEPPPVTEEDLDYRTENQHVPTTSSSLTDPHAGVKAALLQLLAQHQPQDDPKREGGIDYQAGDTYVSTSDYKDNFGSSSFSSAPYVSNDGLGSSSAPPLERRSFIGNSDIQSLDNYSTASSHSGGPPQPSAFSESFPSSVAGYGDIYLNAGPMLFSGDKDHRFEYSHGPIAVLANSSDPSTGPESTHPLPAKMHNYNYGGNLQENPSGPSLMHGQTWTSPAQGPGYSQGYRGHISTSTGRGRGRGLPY
UniProt O15182, sequence (O15182 whole entry, looked up): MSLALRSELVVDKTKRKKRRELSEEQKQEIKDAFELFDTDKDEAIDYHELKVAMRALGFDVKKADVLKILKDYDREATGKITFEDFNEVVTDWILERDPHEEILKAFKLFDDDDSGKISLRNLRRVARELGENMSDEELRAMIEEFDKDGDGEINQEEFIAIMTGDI

Target	log2 fold change
C9orf72 (UniProt Q96LT7)	0.008
CDK13 (UniProt Q14004)	0.043
CTBS (UniProt Q01459)	0.017
CCNB1 (UniProt P14635)	0.06
COMT (UniProt P21964)	0.109
CEPT1 (UniProt Q9Y6K0)	-0.022
COPS4 (UniProt Q9BT78)	0.029
COASY isoform 2 (UniProt Q13057)	0.058
CNOT1 (UniProt A5YKK6)	0.013
CETN3 (UniProt O15182)	0.057
CPSF6 isoform 2 (UniProt Q16630)	-0.004
CASTOR2 (UniProt A6NHX0)	0.075
CASC3 (UniProt O15234)	0.065
CLUH, A0A494C0R8	0.646 (active)
CLTB (UniProt P09497)	-0.035
CLCN3 isoform 2 (UniProt P51790)	0.015
CDC123 (UniProt O75794)	0.159
CD55 isoform 7 (UniProt P08174)	-0.021
CLUH (UniProt O75153)	0.698 (active)
CSNK1A1 (UniProt P48729)	-0.04
CNTN4 (UniProt Q8IWV2)	0.102
CDC42BPA isoform 6 (UniProt Q5VT25)	0.145
CDK5RAP1 (UniProt Q96SZ6)	-0.006
